The results in this text go back to PubChem BioAssay (NCATS).

Activity calls are given as the source filed them. The rule behind the calls is not given here. A value given as a limit tells only on which side of the number the result lay.
Potency is the fitted concentration of half-maximal effect.

For this test, the system named is HIV-1 nucleocapsid protein NCp7 (binding to TG oligonucleotide). Kind of test: HIV Nucleocapsid (AID 346).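 Note: potency is for inhibitors that block NC binding and lower polarization.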 The conditions noted are these: HIV-1 NC / fluorescein-TGTGTGTG probe, fluorescence polarization. As to the method:
NCGC Assay Overview: HIV-1 nucleocapsid protein (HIV-1 NC) is a small (6.5 kDa) basic zinc-finger protein which participates in packaging of viral genomic RNA. The spacing and metal-chelating residues (3 Cys, 1 His) of the Cys-X2-Cys-X4-His-X4-Cys Zn fingers are conserved among all known retroviruses (J. Med. Chem. 1998, 41, 1371-1381). HIV-1 NC was assayed for its binding to the consensus sequence single-stranded 5'-TGTGTGTG. […] High salt was included to increase the stringency of binding and inhibitor screen. Reducing agents and zinc were present to stabilize the nucleocapsid zinc-finger protein.
NCGC Assay Protocol Summary: Buffer. Hepes pH 7.5, 250mM NaCl, 1uM ZnCl2. 0.004% polyethylene glycol 20000. TCEP (100 uM) and 2-Mercaptoethanol (5 mM), added fresh the day of the experiment. Reagents/Controls. 10 nM TG4xF only in columns 3 and 4 as negative control. 10 nM TG4xF/100 nM HIV-1 NC in columns 1, 2, 5-48. Titration of control compound NSC-13778 (from 20 mM, then 1:2) pin-transferred to column 2. Assay Steps. Two uL of reagents were dispensed to 1536-well Kalypsys black plates. The plates were centrifuged for 1 min at 1000 rpm. Compounds and controls (20 nL) were transferred via Kalypsys PinTool. The plates were incubated for 1 hr at room temperature, and then read on ViewLux (Perkin-Elmer). High-throughput CCD imager using fluorescein polarization filter set and 45 seconds exposure time.
On the technique in general: Polarisation of emitted light reports the rotation of a fluorescent probe.
On to `CC(C)CN1CC2(CCN(C(=O)c3ccncc3)CC2)C1`, for which the Potency is > 20 µM (inactive).

`O=C(Oc1ccccc1)N1CCC[C@@]2(CCN(C(c3ccccc3)c3ccccc3)C2)C1`: the Potency was > 20 µM (inactive).

Turning to `CN1CCN(c2ncc3ncc(=O)n(C)c3n2)CC1`, the Potency was > 20 µM (inactive).

`O=C(Oc1ccccc1)N1CCC2(CC1)CN(C(c1ccccc1)c1ccccc1)C2`: the Potency is > 20 µM (inactive).

Turning to `CC(C)CN1CCC2(CC1)CCN(C(=O)Oc1ccccc1)CC2`, the Potency was > 20 µM (inactive).

As for `O=C(Oc1ccccc1)N1CCC[C@@]2(CCN(Cc3ccccc3)C2)C1`, the Potency is > 20 µM (inactive).

With `c1ccc(N2CC3(CCNCC3)C2)cc1`, the Potency is > 20 µM (inactive).

With `c1ccc(N2CCCC3(CCNCC3)C2)nc1`, the Potency is > 20 µM (inactive).

In the case of `O=C(Nc1cccc(F)c1)N1CC2(CCNCC2)C1`, the Potency was > 20 µM (inactive).

As for `COC(=O)N1CCC2(CCCN(C)C2)CC1`, the Potency was > 20 µM (inactive).

As for `N#Cc1ccc(CN2CCC3(CC2)CCN(C(=O)Oc2ccccc2)CC3)cc1`, the Potency is > 20 µM (inactive).

For `O=C(Nc1cccc(F)c1)N1CC2(CCN(C(=O)Oc3ccccc3)CC2)C1`, the Potency was > 20 µM (inactive).

`c1ccc(CN2CC[C@@]3(CCCNC3)C2)cc1`: the Potency is > 20 µM (inactive).

`CN1CCC2(CC1)CCN(C(=O)Oc1ccccc1)CC2`: the Potency is > 20 µM (inactive).

In the case of `CC(C)CN1CC2(CCN(C(=O)Oc3ccccc3)CC2)C1`, the Potency was > 20 µM (inactive).

On to `c1csc(CN2CC3(CCNCC3)C2)n1`, for which the Potency is > 20 µM (inactive).

As to `N#Cc1ccc(CN2CC[C@@]3(CCCNC3)C2)cc1`, the Potency was > 20 µM (inactive).

As for `O=C(Oc1ccccc1)N1CCC2(CC1)CCN(C(c1ccccc1)c1ccccc1)CC2`, the Potency is > 20 µM (inactive).

Consider `c1ccc(N2CCC3(CCNCC3)CC2)nc1`, for which the Potency was > 20 µM (inactive).

On to `c1cnc(N2CC3(CCNCC3)C2)nc1`, for which the Potency was > 20 µM (inactive).

`CN1CCCC2(CCN(C(=O)Oc3ccccc3)CC2)C1`: the Potency is > 20 µM (inactive).

Regarding `O=C(Nc1ccccc1)N1CC[C@@]2(CCCN(C(=O)Oc3ccccc3)C2)C1`, the Potency is > 20 µM (inactive).

As for `O=C(Nc1ccccc1)N1CC2(CCN(C(=O)Oc3ccccc3)CC2)C1`, the Potency was > 20 µM (inactive).

In the case of `O=C(c1ccncc1)N1CCC2(CC1)CN(Cc1ccccc1)C2`, the Potency is > 20 µM (inactive).

For `c1cnc(N2CCC3(CCNCC3)CC2)nc1`, the Potency was > 20 µM (inactive).

As to `CN1CC[C@@]2(CCCN(C(=O)c3ccco3)C2)C1`, the Potency was > 20 µM (inactive).

As for `O=C(Oc1ccccc1)N1CCC2(CCN(Cc3ccccc3)CC2)CC1`, the Potency was > 20 µM (inactive).

With `O=C(c1ccncc1)N1CCC[C@@]2(CCN(Cc3nccs3)C2)C1`, the Potency was > 20 µM (inactive).

For `O=C(Oc1ccccc1)N1CCC2(CCCN(C(c3ccccc3)c3ccccc3)C2)CC1`, the Potency was > 20 µM (inactive).

For `COc1ccc(NC(=O)N2CCC3(CC2)CCN(C(=O)Oc2ccccc2)CC3)cc1`, the Potency is > 20 µM (inactive).

Regarding `CN1CCCC2(CCN(C(=O)c3csnn3)CC2)C1`, the Potency is > 20 µM (inactive).

As for `O=C(Oc1ccccc1)N1CCC2(CC1)CN(Cc1ccncc1)C2`, the Potency is > 20 µM (inactive).

Consider `c1ccc(CN2CCC3(CCNCC3)CC2)cc1`, for which the Potency is > 20 µM (inactive).

Regarding `c1cc(N2CCCC3(CCNCC3)C2)ccn1`, the Potency is > 20 µM (inactive).

For the compound `CN1CC[C@@]2(CCCN(C(=O)c3csnn3)C2)C1`, the Potency was > 20 µM (inactive).

As for `O=C(Oc1ccccc1)N1CCC2(CCN(Cc3nccs3)CC2)CC1`, the Potency is > 20 µM (inactive).

On to `Cc1ccccc1-c1cncnc1NCCc1cnc[nH]1`, for which the Potency was > 20 µM (inactive).

Consider `CS(=O)(=O)N1CCC2(CC1)CN(Cc1ccncc1)C2`, for which the Potency was > 20 µM (inactive).

As for `c1cc(CN2CCC3(CCNCC3)CC2)ccn1`, the Potency was > 20 µM (inactive).

`c1csc(CN2CC[C@@]3(CCCNC3)C2)n1`: the Potency was > 20 µM (inactive).
